# HT1080 IDH1KD tx – HT-1080 IDH1 knockdown cell toxicity (counter line); AID 686971; 2% of 360,000 active; HT-1080 IDH1 knockdown viability, ATP luminescence, 48 h; Potency, µM (series often up to 46.1 µM), for inactives: at the top dose activity, negative = toxicity, usual class: cytotoxic;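 also: 0% = DMSO wells and -100% = cell-free medium wells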
#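 % activity derives from luminescence (CellTiter-Glo), normalised to DMSO and no-cell wells. HT-1080-IDH1KD cells, 750/well, had 48 h compound exposure at 37 °C.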
# SW480 rereplic – induces DNA re-replication in SW480 colon adenocarcinoma cells. SW480 DNA re-replication, Hoechst DNA content imaging, 48 h. Potency, µM (series often up to 46.1 µM), for inactives: top-dose re-replication activation, actives largely listed as activators. 1.8% of 340,000 active; also: % of control where 0% means no effect; nearly all actives have a fitted effect of over 55% in size
#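 250 cells/well; 23 nL cpd via pin tool; 48 hr, 37 C, 5% CO2; Hoechst 40 min; imager read of total nuclear intensity, ex 405/em 500-530 nm.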
# KB-V1 MDR tox – KB-V1 MDR subline cytotoxicity | KB-V1 MDR cells viability, CellTiter-Glo, 72 h | 3.4% of 400,000 active | AID 1347076 | Potency, µM (highest dose often 46.1 µM), most hits filed as cytotoxic; also: % is scaled to controls: 0 for no effect and ±100 for the full control effect; nearly all actives have a fitted effect of over 60% in size
#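 Cytotoxicity via CellTiter-Glo luminescence after 72 h compound exposure at 37 degrees C. Cells: drug-selected KB-V1 line, DMEM phenol-red free plus 10% FBS. Compounds tested at multiple concentrations; normalized data fitted to concentration-effect curves.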
# HT1080-NT tox – kills 2HG-producing HT-1080-NT fibrosarcoma cells; 1.6% of 360,000 active; Potency, µM (doses to about 46.1 µM), inactives show top-dose activity, negative = less viability, usual class: cytotoxic; HT-1080-NT fibrosarcoma viability, CellTiter-Glo ATP luminescence, 48 h;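 also: NT is the 2HG producing partner of a matched IDH1 knockdown line; 0% = DMSO-treated cells and -100% = media-only wells without cells; nearly all actives have a fitted effect of over 55% in size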
#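 Toxicity toward the 2HG-producing NT line was scored as %Activity, normalised to DMSO and no-cell wells, from CellTiter-Glo luminescence after 48 hours' treatment.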
# MCF10A rereplic – induces DNA re-replication in MCF 10a normal breast cells; MCF 10A DNA re-replication, Hoechst nuclear intensity, 48 h; Potency, µM (highest dose often 46.1 µM), for the others: at the top dose activity, positive = re-replication, hits mostly activators; 2.9% of 350,000 active; AID 624296; also: % of control where 0% means no effect; nearly all actives have a fitted effect of over 50% in size
# KB-3-1 tox – KB-3-1 parental cell cytotoxicity | KB-3-1 viability, CellTiter-Glo ATP luminescence, 72 h | Potency, µM (titrated, usually from 46.1 µM), usual class: cytotoxic | 1.4% of 400,000 active; also: % is scaled to controls: 0 for no effect and ±100 for the full control effect; nearly all actives have a fitted effect of over 60% in size
#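 Cytotoxicity in the drug-sensitive parental line KB-3-1 was scored as loss of CellTiter-Glo luminescence following 72 h incubation with compound. Values come from curve fitting of normalized concentration-response data.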
# The depositor's hits bear a star; i = inactive; u = inconclusive; x = not tested or not shown; [ ] = remark or other dose. Only some compounds are listed: those with a hit (about 7.9% of all), similar ones and a draw of the others. Calls follow the shape of the dose curve; as a rule, active = well fitted curve in the direction sought with a large enough effect; inconclusive = small, poorly fitted or top-dose-only effect, or another doubt; inactive = no such curve, though single readings can be large; an effect the other way counts as inactive or inconclusive. Potency is read from the fitted curve at half-maximal effect.
SMILES,HT1080 IDH1KD tx,SW480 rereplic,KB-V1 MDR tox,HT1080-NT tox,MCF10A rereplic,KB-3-1 tox
CN1CCN(c2ncnc3c2[nH]c2ccc(F)cc23)CC1,-22.7%,3.5%,i,0.3%,-2.5%,i
COc1cc(/C=N/NC(=O)c2nnn(-c3nonc3N)c2C(C)C)ccc1OCc1ccc(F)cc1,11.6µM*,u,i,u,u,u
O=C(NC(=S)Nc1nc2c(s1)CCCC2)c1ccc(C(=O)c2ccccc2)cc1,-0.5%,1.2%,4.11µM*,7.7%,0.8%,23.1µM*
Cc1cc(C)c(O)c(CN(C)Cc2cc(Cl)cc(Cl)c2O)c1,u,u,u,u,1.64µM*,u
O=C(NCCC1CCCCN1S(=O)(=O)c1cccs1)C(=O)Nc1ccccc1F (stereo not given),6.5%,16.8%,i,5.0%,u,i
C[C@H](NS(=O)(=O)c1ccc(F)cc1)C(=O)OCC(=O)c1c(N)n(C)c(=O)n(C)c1=O,1.1%,-3.1%,i,-0.7%,-4.6%,i
CCCCNC(=O)CSc1nc2ccccc2n1S(=O)(=O)c1ccc(Br)cc1,18.4%,2.0%,i,20.6%,-41.0%,i
CN(C)C(=O)c1ccc2c(c1[N+](=O)[O-])C(=O)c1ccccc1C2=O,-15.6%,x,u,-18.4%,u,i
Cc1ccc(C(=O)Nc2ncc(Cc3ccccc3)s2)o1,x,-19.5%,i,x,u,3.55µM*
COC(=O)c1cccnc1-n1c(=O)c2cccnc2n(CC(=O)Nc2ccccc2F)c1=O,x,x,i,x,x,u
CCn1cc(CNC(=O)CCSc2nc(-c3ccco3)cc(C(F)(F)F)n2)cn1,-16.0%,u,4.61µM*,-18.6%,u,u
O=C1CC(O)(C(F)(F)F)Oc2c1ccc1ccccc21 (stereo not given),-5.9%,u,i,u,20.6µM*,i
CC1CCc2nc(/C(C#N)=C/c3cccnc3)sc2C1 (stereo not given),u,u,u,-3.8%,20.6µM*,i
CCOc1ccccc1NC(=O)COC(=O)COc1cccc2c1OC(C)(C)C2,0.5%,x,i,3.1%,x,i
COc1ccccc1CN(Cc1cc2cc(C)ccc2[nH]c1=O)Cc1nnnn1Cc1ccco1,-0.8%[9.24 µM],5.0%,18.4µM*,u,21.9%,u
CCOC(=O)c1cnc(-n2nc(C)cc2C)nc1Nc1ccc(O)cc1,9.5%,-8.3%,u,15.5%,-2.7%,u
CCOc1ccc(-c2cc(C(=O)O)c3ccccc3n2)cc1,11.2µM*,2.6%,i,u,15.0%,i
COc1ccc(-c2nn(C)c3sc(C(=O)N4CCN(c5cc(Cl)ccc5C)CC4)cc23)cc1OC,x,x,i,x,x,i
CCOC(=O)c1cnc(-n2nc(C)cc2C)nc1NNc1nc(-c2ccccc2)cc(-c2ccccc2)n1,u,u,u,u,u,25.9µM*
NC(Cc1ccc(Cl)cc1)c1csc(Nc2ccc(C(=O)NCCCO)cn2)n1 (stereo not given),u,x,i,14.6µM*,x,i
Cc1noc(-c2ccc(Cl)cc2)c1C(=O)O/N=C(\N)c1ccc(C(C)(C)C)cc1,u,-2.0%,18.4µM*,u,u,u
CN1CCN(c2ccccc2NC(=O)c2ccc(OCc3ccccc3)cc2)CC1,23.1µM*,u,u,u,11.0%,u
COc1ccc(CCNC(=O)c2ccccc2OCc2c(C)noc2C)cc1,-7.9%,-3.7%,5.8µM*,-2.2%,-4.0%,i
CN(Cc1ccccc1)C(=O)c1ccc(Nc2nc(C(N)Cc3ccccc3)cs2)nc1 (stereo not given),20.6µM*,x,i,u,x,i
N#Cc1ccccc1NC(=O)COC(=O)/C=C/c1cn(-c2ccccc2)nc1-c1ccc(Cl)cc1,0.6%,0.7%,i,-0.6%,-5.0%,23.1µM*
SMILES,HT1080 IDH1KD tx,SW480 rereplic,KB-V1 MDR tox,HT1080-NT tox,MCF10A rereplic,KB-3-1 tox
CCC(C)(C)NC(=O)CN(C(=O)CNS(=O)(=O)c1ccc(F)cc1)c1ccc2c(c1)OCCO2,-5.4%,-1.5%,u,-9.6%,-0.8%,i
COc1ccc(C(=O)c2[nH]c(N)c(C(=O)NCCc3c[nH]c4ccccc34)c2-c2ccc(Cl)c(F)c2)cc1,20.6µM*,x,i,u,x,u
CC1CCN(C(=S)Nc2ccc3nc4n(c(=O)c3c2)CCCCC4)CC1,-7.2%,-4.2%,6.51µM*,-2.5%,u,i
CC(=O)C(N=Nc1ccccc1)(Sc1nnc(-c2ccccc2)n1-c1ccccc1)C(=O)Nc1ccccc1 (stereo not given),-2.9%,4.9%,i,8.8%,5.9%,i
O=C(O)c1cccc(NC(=O)c2cccc(S(=O)(=O)Nc3cccc(F)c3)c2)c1,x,x,i,x,x,i
Cc1ccc(C2=NN=C(NC(=O)CSc3nnc4c5ccccc5n(C)c4n3)SC2)cc1,29.1µM*,u,u,u,-45.1%,u
O=C(CN(C1CCCCC1)S(=O)(=O)c1ccc(F)cc1)NCC1CCCO1 (stereo not given),4.61µM*,1.16µM*,u,3.66µM*,u,4.61µM*
Cc1ccc(NC(=O)Cn2c(=O)n(CC(=O)NCCc3ccccc3)c(=O)c3ccccc32)cc1C,x,x,i,x,x,i
Cc1ccc(Cn2ncc3c(N4CCN(Cc5ccc(Cl)cc5)CC4)ncnc32)cc1,-12.0%,11.1%,2.59µM*,-2.3%,u,u
O=c1c2ccccc2[nH]c2ccc(F)cc12,-2.8%,16.4µM*,i,-4.0%,9.2µM*,i
CC1=C(C(=O)OCc2ccc(C)cc2)C(c2ccccc2F)CC(=O)N1 (stereo not given),x,x,i,x,x,i
CCCOc1nc2c(c(=O)n(C)c(=O)n2C)n1Cc1cccc2ccccc12,6.7%,9.7%,5.8µM*,9.6%,17.6%,i
O=C(CCN1CCN(c2ccccc2F)CC1)c1ccc(Br)cc1,u,u,i,u,u,i
C#CC[N+](C)(C)CCCCCCCCCCCC,11.6µM*,11.6µM*,i,10.3µM*,25.9µM*,2.06µM*
COc1ccc(/C=C2\Cc3ccccc3C2=O)cc1OC,4.7%,1.6%,i,2.5%,28.2%,i
O=C(Nc1ccc2c(c1)N(S(=O)(=O)c1cccs1)CCC2)c1c(F)cccc1F,3.3%,-0.3%,i,4.6%,11.9%,i
COCCCNC(=S)N/N=C/c1ccc(OC)c(Br)c1,-2.0%,3.26µM*,i,-6.6%,29.3%,i
Cc1cccc(C(CC(=O)NCc2ccco2)c2ccccc2)c1O (stereo not given),0.2%,-41.0%,i,3.5%,2.8%,i
CC(C)Cn1cnc2c1c(=O)[nH]c(=O)n2Cc1ccccc1,-1.8%,-3.3%,i,9.4%,-4.3%,i
Cc1cccc(CCNC(=O)C2CCC(CNS(=O)(=O)c3ccccc3)CC2)c1 (stereo not given),x,x,i,x,x,i

# Bioassay records: PubChem BioAssay, National Center for Advancing Translational Sciences (NCATS)
